Experiment [1] can be described thus: CCTE_Shafer_MEA_acute_burst_percentage_mean: CCTE's Neural Acute Assay for Percentage of Spikes in a Burst, Shafer Lab (AID 2284017).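 As to AC50: curve fitted for loss of signal so potency reflects decreased burst percentage.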 The procedure, abridged:
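Primary rat cortical neurons on 48-well MEA plates, treated on DIV 13 or 15 at 0.03-40 uM. Spikes detected at 8x rms noise at 37C; percent change from 40-min baseline to 40-min post-dose recording, fitted versus DMSO.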

The nature of experiment [2]: CCTE_Shafer_MEA_acute_burst_percentage_std: CCTE's Neural Acute Assay for Standard Deviation of Burst Percentage, Shafer Lab (AID 2284018).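 Also: fitted in the negative direction so actives lower burst percentage SD.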 The method in brief:
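Rat primary cortical neurons on 48-well MEAs, DIV 13 or 15, 37 C. 40-min baseline then 40-min recording with compound (0.03-40 uM); well-level SD of per-electrode burst spike percentage, expressed as percent change from baseline.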

The nature of experiment [3]: CCTE_Shafer_MEA_acute_per_network_burst_spike_number_mean: CCTE's Neural Acute Assay for Average Number of Spikes in a Network Burst, Shafer Lab (AID 2284019).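 As to AC50: curve fitted for loss of signal so actives reduce spikes per network burst.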 The procedure, abridged:
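Rat primary cortical neurons on 48-well MEA at DIV 13 or 15, 37 C; compounds 0.03-40 uM, at least three wells each. 40-min baseline then 40-min exposure recording; percent change in mean spikes per network burst.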

A short description of experiment [4]: CCTE_Shafer_MEA_acute_per_network_burst_spike_number_std: CCTE's Neural Acute Assay for Standard Deviation of Number of Spikes in a Network Burst, Shafer Lab (AID 2284020).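 Also: fitted for decrease in spike-number SD versus DMSO so actives lower it.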 The procedure, abridged:
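Rat primary cortical neurons on 48-well MEA (16 electrodes/well), treated DIV 13 or 15 at 0.03-40 uM, ≥3 wells per compound. 40 min recordings at 37 C before and after dosing; value is percent change in network-burst spike-number SD, negative direction vs DMSO.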

The nature of experiment [5]: CCTE_Shafer_MEA_acute_per_network_burst_electrodes_number_mean: CCTE's Neural Acute Assay for Mean Number of Electrodes in a Network Burst, Shafer Lab (AID 2284021).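 Also: curves fitted for decreases only so hits reduce electrodes per burst.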 The procedure, abridged: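 Rat primary cortical neurons on 16-electrode MEA wells were recorded 40 min at baseline on DIV 13 or 15, then 40 min after compound (0.03-40 uM), at 37 C. Value is percent change per well, fitted in loss direction versus DMSO.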

Experiment [6] can be described thus: CCTE_Shafer_MEA_acute_network_burst_percentage: CCTE's Neural Acute Assay for Percentage of Network Bursts, Shafer Lab (AID 2284022).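 Also: curves fitted for loss so actives lower network burst percentage.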 The method in brief:
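Primary rat cortical neurons on 16-electrode MEA wells, treated on DIV 13 or 15 with compound (0.03-40 uM); 40-min baseline and 40-min post-exposure recordings at 37 C. Value is percent change in spikes within network bursts versus baseline, DMSO negative control.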

Experiment [7] is described as follows: CCTE_Shafer_MEA_acute_cross_correlation_area: CCTE's Neural Acute Assay for Area of Cross Correlation, Shafer Lab (AID 2284024).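 Also: area under pooled inter-electrode spike cross-correlation near zero lag as percent change from own baseline; curves fitted for loss of cross-correlation area so actives lower synchrony.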 The method in brief:
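Primary rat cortical neurons on 48-well MEA plates (16 electrodes/well) were recorded 40 min at baseline on DIV 13 or 15, then 40 min with compound (0.03-40 uM) at 37 C; cross-correlation area expressed as percent change from baseline.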

Experiment [8] can be described thus: CCTE_Shafer_MEA_acute_cross_correlation_HWHM: CCTE's Neural Acute Assay for Cross Correlation at Half Width at Half Maximum, Shafer Lab (AID 2284026).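 Also: hits are a decrease in cross-correlogram half width relative to DMSO.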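 As to outcome: spontaneous network firing of rat primary cortical neurons on multiwell microelectrode arrays.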 The procedure, abridged: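 Primary rat cortical neurons on 16-electrode MEA wells; 40-min baseline on DIV 13 or 15, then 40-min recording with compound (0.03-40 uM) at 37 C. HWHM of spike cross-correlogram expressed as percent change from baseline per well, DMSO reference.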

Experiment [9] in a line: CCTE_Shafer_MEA_acute_synchrony_index: CCTE's Neural Acute Assay for Synchrony, Shafer Lab (AID 2284027).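 Also: network synchrony index of spontaneous spiking in primary rat cortical neurons on MEAs; fitted for loss of signal so actives lower synchrony relative to DMSO.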 The method in brief:
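Primary rat cortical neurons on 16-electrode MEA wells were recorded 40 min at baseline (DIV 13 or 15) and 40 min after compound (0.03-40 uM) at 37 C. Synchrony index (0-1) expressed as percent change from baseline, versus DMSO.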

Experiment [10] addresses Estrogen receptor (Homo sapiens) (UniProt P03372). The experiment can be described thus: CCTE_Deisenroth_AIME_384WELL_LUC_Active: CCTE's 384-well Estrogen Receptor Transactivation Assay with AIME metabolic competence (ERTA luciferase; metabolism positive), Deisenroth Lab (AID 2284030; active = hit-call score of the fitted dose curve at least 0.9, where 1 is the maximum). The procedure, abridged:
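Test chemicals (10-point series, 0.002 - 200 uM) were preincubated 2 hours with alginate-immobilized phenobarbital/beta-naphthoflavone-induced male Sprague Dawley rat liver S9; conditioned medium then went onto VM7Luc4E2 breast cells for 24 hour. Luciferase gain-of-signal fitted relative to 17beta-estradiol.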

Inconclusive results are not listed. Activity calls are given as the source filed them. The calls were made as follows, unless noted: active = hit-call score of the fitted dose curve at least 0.9, where 1 is the maximum; inactive = score below 0.9.

Estrogen receptor (Homo sapiens), sequence (P03372 whole entry, looked up): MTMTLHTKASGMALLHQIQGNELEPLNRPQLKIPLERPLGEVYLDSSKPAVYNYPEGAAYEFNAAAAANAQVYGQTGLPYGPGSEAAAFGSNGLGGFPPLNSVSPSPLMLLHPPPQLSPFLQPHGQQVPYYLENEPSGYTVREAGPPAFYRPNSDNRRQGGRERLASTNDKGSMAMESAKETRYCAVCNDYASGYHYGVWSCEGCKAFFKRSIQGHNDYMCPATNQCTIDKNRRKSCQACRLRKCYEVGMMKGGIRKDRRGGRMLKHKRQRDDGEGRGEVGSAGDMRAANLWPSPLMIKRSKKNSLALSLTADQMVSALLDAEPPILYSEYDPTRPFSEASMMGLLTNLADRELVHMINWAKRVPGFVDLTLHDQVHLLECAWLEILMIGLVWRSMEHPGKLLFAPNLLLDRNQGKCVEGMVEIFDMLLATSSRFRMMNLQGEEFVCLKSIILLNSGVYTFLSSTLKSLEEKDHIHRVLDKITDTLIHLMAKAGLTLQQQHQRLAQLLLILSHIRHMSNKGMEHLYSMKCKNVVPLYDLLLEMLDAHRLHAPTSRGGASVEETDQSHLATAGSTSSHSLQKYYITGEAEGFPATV

In general, AC50 refers to the concentration at which the activity in the assay is half-maximal. Turning to `C=CC(C)(O)CCC=C(C)C` (stereo not drawn), the compound was called inactive in experiment [1], in [2], in experiment [3], in [4], in experiment [5] and in experiment [7]. For the same compound, the outcome in experiment [8] and in experiment [9] was inactive. In addition, the AC50 in experiment [6] was 3 nM (active).

For `O=C(Nc1ccc2c(O)c(N=Nc3ccc(N=Nc4ccc(S(=O)(=O)O)cc4)cc3)c(S(=O)(=O)O)cc2c1)c1ccccc1`, the AC50 in [1] and in experiment [9] was 15000 nM (active) throughout. Moreover, the compound was classed as inactive in [2], in experiment [3], in experiment [4], in [5], in experiment [6] and in [7]. Also, in experiment [8], the result was inactive.

In the case of `CCOC(=O)C(C#N)=C(c1ccccc1)c1ccccc1`, the call in experiment [1], in experiment [2], in experiment [3], in experiment [4], in [5] and in [6] was inactive. Further, the call in [7], in [8] and in experiment [9] was inactive.

With `CCCCCCCCCCCC(=O)OCC(O)CO` (stereo not drawn), in [10], the compound was called inactive.

Take `COCCc1ccc(OCC(O)CNC(C)C)cc1` (stereo not drawn): the result in experiment [1], in [2], in experiment [3], in [4], in [5] and in [6] was inactive. Moreover, the result in [7], in experiment [8] and in [9] was inactive.

As to `CS(=O)(=O)OCCCCOS(C)(=O)=O`, the compound was classed as inactive in experiment [10].

Turning to `O=CN1CCOCC1`, the call in experiment [1], in experiment [2], in [3], in experiment [4], in experiment [5] and in [6] was inactive. Also, the result in experiment [7], in [8] and in [9] was inactive.

Regarding `CN(C)C(=S)SC(=S)N(C)C`, the compound was called inactive in [1], in [2], in experiment [3], in [4], in experiment [5] and in experiment [7]. Moreover, the outcome in [8] and in [9] was inactive. Moreover, the AC50 in experiment [6] is 3390 nM (active).

For `CC(CN=Cc1ccccc1O)N=Cc1ccccc1O` (stereo not drawn), the call in [1], in experiment [2], in experiment [4], in experiment [5], in [6] and in [7] was inactive. Also, the result in [9] was inactive. Moreover, the concentration at half-maximal activity (AC50) in experiment [3] and in experiment [8] was 15000 nM (active) throughout.

With `CC1(C)CCC[C@]2(C)[C@H]3CCO[C@]3(C)CC[C@@H]12`, the compound was called inactive in experiment [1], in [2], in experiment [3], in [4], in experiment [5] and in [6]. Also, the compound was called inactive in [7], in experiment [8] and in experiment [9].

In the case of `CCCCCCC(CO)CCCC` (stereo not drawn), the half-maximal activity concentration (AC50) in [1] was 4140 nM (active); in [3], 50.9 nM (active); in [5], 77.4 nM (active); in experiment [8], 4380 nM (active); in experiment [9], 4680 nM (active). Besides, the result in experiment [2], in [4], in experiment [6] and in experiment [7] was inactive.

Turning to `Oc1c(Cl)cc(Cl)c(Cl)c1Cc1c(O)c(Cl)cc(Cl)c1Cl`, the AC50 is 163 nM (active) in experiment [1]; 153 nM (active) in experiment [4]; 540 nM (active) in [5]; 454 nM (active) in experiment [6]; 127 nM (active) in [7]; 203 nM (active) in experiment [9]. Also, the result in experiment [2], in experiment [3] and in experiment [8] was inactive.

For `CC(C)CCCCCCc1ccc(OCCOCCO)cc1`, in [10], the compound was classed as inactive.

The values above are taken from PubChem BioAssay (EPA / NIEHS).
